Eleven compounds from ChEMBL document CHEMBL3988442, “University of Dundee, Small-Polar-MMV Screening Library” (2021) can be followed below.

Each structure is given as a SMILES string. For some of these results: Entries with a potency or affinity are not part of this list.

What all share (design): scale not given: direction of the effect not stated beside the values
Assay [1] has as its target Protein translocase subunit SecA (Escherichia coli (strain K12)) (UniProt P10408). In words: Assay to Identify E. coli SecA ATPase Inhibitors. The note with it: 30 µM. In kind it is functional.
For assay [2], the target named is T1, Ubiquitin-activating enzyme e1, putative (Leishmania donovani (strain BPK282A1)) (UniProt E9BSI1).
T1 sequence (whole entry): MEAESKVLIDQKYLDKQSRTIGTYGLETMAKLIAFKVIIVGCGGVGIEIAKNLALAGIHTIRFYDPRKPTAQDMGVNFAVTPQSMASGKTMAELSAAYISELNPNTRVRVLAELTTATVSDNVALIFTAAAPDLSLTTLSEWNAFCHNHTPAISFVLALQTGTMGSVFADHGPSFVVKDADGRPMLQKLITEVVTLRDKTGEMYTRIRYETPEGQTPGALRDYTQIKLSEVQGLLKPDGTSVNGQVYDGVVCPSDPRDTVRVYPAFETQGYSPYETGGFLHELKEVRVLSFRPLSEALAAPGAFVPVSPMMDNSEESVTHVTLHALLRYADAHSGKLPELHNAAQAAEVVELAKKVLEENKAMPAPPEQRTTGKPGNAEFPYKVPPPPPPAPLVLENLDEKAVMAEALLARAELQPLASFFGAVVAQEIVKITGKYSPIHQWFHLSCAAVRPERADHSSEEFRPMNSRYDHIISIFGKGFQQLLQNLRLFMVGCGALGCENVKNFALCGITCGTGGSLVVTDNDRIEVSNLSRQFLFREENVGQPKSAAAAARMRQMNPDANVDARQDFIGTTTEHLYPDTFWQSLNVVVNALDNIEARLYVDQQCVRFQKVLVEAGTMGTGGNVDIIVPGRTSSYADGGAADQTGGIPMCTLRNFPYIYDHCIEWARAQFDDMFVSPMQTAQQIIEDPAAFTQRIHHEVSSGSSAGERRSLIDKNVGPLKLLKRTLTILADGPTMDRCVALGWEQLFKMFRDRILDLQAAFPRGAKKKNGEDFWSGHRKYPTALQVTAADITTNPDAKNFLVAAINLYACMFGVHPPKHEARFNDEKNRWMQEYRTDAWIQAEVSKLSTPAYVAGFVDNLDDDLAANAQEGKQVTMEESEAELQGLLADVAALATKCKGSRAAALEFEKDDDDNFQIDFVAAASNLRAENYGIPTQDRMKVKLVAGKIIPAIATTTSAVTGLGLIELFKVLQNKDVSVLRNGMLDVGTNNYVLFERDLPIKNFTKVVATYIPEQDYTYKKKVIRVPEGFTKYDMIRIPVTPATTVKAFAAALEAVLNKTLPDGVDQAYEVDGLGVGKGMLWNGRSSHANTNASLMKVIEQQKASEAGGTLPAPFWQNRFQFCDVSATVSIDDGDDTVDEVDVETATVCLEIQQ
In words: Leishmania donovani Ubiquitin Activating Enzyme (LdE1). The class given is functional. The note with it: 30 µM.

Assay [3] has as its target AMP-activated protein kinase, AMPK (Homo sapiens) (UniProt P54646+O43741+P54619+Q9UGJ0+Q9Y478+Q13131+Q9UGI9). In words: AMP-dependent Kinase enzyme assay. An in vitro enzyme assay that detects ADP turnover that is directly proportional to AMPK activity. This uses naive AMPK that is activated during the assay with MK-8722. In kind it is functional. To be noted: 30 µM.
Assay [4] has as its target Sialic acid-binding Ig-like lectin 9 (Homo sapiens) (UniProt Q9Y336). In words: Hs-Siglec9 ALPHAscreen SOP 20170721. To be noted: 10 µM. (Alpha assays give light when donor and acceptor beads are brought close together.)
A further assay deals with Trypanosoma cruzi. In words: Trypanosoma cruzi phosphomannomutase and mannose-1-phosphate guanylyltransferase assay. To be noted: 10 µM. The class given is functional.
Assay [5] concerns the target T2, Arginase-2, mitochondrial (Homo sapiens) (UniProt P78540).
T2 sequence (whole entry): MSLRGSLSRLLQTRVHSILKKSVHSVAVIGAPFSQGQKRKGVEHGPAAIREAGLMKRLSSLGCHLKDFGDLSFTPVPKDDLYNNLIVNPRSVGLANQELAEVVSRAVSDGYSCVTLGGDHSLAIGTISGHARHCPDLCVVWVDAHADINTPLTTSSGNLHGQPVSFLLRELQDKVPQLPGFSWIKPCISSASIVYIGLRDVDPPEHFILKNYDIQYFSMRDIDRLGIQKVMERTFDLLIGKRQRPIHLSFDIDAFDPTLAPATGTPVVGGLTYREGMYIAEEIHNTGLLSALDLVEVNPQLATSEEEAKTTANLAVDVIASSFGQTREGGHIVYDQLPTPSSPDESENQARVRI
Briefly: in vitro enzyme assay to detect the production of urea directly proportional to the activity of Arginase II. Further: in the data most compounds retested in dose-response had high values. The class given is functional. The note with it: 33.3 µM.

Assay [6] has as its target T3, Proteasome subunit beta (Trypanosoma cruzi) (UniProt O96673).
T3 sequence (whole entry): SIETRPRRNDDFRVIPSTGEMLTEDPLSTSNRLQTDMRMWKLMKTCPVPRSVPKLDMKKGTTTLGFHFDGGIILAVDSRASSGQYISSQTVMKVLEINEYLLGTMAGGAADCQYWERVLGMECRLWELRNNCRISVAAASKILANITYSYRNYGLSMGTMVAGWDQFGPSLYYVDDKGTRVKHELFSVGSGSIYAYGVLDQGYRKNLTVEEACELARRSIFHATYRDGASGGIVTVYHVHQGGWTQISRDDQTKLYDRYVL
In words: Trypanosoma cruzi proteasome chymotrypsin-like activity (TcProtChymo) assay. Further: in the data most compounds retested in dose-response had high values. In kind it is functional. The note with it: 9.37 µM.

The next assay is filed under the species Homo sapiens. Briefly: To identify inhibition of the IFN signalling (Jak-Stat) pathway via expression of an eGFP reporter gene under the control of an IFN-stimulated response element (ISRE) containing MxA promoter. In kind it is functional. To be noted: 30 µM. Background: Reporter assays use an easily measured gene product as a stand-in for the process of interest.

For assay [7], the target named is T4, Tyrosyl-tRNA synthetase, putative (Trypanosoma cruzi (strain CL Brener)) (UniProt Q4DSP6).
T4 sequence (whole entry): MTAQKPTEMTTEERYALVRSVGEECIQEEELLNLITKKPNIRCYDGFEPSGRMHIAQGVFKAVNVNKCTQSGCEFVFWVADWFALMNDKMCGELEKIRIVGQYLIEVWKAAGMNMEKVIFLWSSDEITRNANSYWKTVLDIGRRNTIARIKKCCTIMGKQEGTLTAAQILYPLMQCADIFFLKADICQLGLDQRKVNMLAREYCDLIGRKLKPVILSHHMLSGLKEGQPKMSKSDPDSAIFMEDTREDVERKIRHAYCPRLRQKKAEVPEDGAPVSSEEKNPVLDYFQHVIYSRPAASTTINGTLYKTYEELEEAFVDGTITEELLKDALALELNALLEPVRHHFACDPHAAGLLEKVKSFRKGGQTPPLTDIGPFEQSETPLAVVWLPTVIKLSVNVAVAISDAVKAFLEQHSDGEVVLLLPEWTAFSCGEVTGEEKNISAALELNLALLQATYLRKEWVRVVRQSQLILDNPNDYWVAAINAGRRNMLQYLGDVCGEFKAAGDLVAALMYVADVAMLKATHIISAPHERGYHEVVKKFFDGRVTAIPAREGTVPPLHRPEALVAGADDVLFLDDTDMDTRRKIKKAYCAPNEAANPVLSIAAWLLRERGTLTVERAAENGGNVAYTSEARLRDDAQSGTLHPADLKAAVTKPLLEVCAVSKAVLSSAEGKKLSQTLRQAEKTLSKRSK
Briefly: Trypanosoma cruzi tyrosyl tRNA synthetase (TcYRS) _High Tyrosine SOP. Further: in the data most compounds retested in dose-response had high values. In kind it is functional. The note with it: 30 µM.

Assay [8] deals with T4, Tyrosyl-tRNA synthetase, putative (Trypanosoma cruzi (strain CL Brener)). In words: Trypanosoma cruzi tyrosyl tRNA synthetase (TcYRS) SOP. The class given is functional. The note with it: 30 µM.
For assay [9], the target named is Chromo domain-containing protein 1 (Saccharomyces cerevisiae (strain ATCC 204508 / S288c) (Baker's yeast)) (UniProt P32657). Briefly: ScCHD-1 Enzyme Inhibition Assay. Further: in the data most compounds retested in dose-response had high values. In kind it is functional. To be noted: 30 µM.
Chromo domain-containing protein 1 (Saccharomyces cerevisiae (strain ATCC 204508 / S288c) (Baker's yeast)), sequence (P32657 whole entry, the tested form may be a part): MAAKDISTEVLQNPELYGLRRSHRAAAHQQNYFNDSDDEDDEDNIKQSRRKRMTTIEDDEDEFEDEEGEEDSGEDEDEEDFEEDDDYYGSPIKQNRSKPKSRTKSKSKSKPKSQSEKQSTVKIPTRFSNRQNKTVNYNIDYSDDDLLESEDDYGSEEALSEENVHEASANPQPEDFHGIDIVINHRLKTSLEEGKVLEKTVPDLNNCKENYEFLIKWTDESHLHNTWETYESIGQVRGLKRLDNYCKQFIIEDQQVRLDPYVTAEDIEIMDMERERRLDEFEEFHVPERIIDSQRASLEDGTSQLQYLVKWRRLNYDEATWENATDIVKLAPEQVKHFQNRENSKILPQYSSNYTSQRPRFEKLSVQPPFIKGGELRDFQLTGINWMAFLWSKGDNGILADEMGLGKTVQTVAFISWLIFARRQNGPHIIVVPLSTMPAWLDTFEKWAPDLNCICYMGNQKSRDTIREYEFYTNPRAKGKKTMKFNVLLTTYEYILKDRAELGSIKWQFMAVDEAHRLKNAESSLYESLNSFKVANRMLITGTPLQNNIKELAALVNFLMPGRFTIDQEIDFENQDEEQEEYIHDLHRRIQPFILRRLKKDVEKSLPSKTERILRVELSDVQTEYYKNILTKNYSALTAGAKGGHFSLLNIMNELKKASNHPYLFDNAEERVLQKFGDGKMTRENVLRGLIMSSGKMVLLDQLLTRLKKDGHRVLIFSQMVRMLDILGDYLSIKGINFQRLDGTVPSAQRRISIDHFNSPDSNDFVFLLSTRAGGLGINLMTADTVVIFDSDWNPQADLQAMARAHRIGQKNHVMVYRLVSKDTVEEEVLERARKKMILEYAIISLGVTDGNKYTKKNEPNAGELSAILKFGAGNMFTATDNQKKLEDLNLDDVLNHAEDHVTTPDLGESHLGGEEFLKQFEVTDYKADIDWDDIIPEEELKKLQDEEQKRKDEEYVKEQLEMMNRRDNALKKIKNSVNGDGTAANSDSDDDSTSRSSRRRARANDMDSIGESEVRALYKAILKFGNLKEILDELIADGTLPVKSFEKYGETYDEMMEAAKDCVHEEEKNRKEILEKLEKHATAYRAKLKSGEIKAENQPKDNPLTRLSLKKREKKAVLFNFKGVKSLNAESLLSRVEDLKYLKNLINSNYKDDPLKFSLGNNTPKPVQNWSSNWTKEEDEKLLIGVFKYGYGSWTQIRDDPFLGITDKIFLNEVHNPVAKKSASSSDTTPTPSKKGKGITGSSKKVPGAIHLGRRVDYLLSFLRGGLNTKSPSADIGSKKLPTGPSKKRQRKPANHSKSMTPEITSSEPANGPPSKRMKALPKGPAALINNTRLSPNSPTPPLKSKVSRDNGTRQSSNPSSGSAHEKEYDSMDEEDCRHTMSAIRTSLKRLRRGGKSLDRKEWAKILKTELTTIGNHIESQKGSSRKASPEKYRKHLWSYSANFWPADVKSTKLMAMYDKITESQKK

Protein translocase subunit SecA (Escherichia coli (strain K12)), sequence (P10408 whole entry): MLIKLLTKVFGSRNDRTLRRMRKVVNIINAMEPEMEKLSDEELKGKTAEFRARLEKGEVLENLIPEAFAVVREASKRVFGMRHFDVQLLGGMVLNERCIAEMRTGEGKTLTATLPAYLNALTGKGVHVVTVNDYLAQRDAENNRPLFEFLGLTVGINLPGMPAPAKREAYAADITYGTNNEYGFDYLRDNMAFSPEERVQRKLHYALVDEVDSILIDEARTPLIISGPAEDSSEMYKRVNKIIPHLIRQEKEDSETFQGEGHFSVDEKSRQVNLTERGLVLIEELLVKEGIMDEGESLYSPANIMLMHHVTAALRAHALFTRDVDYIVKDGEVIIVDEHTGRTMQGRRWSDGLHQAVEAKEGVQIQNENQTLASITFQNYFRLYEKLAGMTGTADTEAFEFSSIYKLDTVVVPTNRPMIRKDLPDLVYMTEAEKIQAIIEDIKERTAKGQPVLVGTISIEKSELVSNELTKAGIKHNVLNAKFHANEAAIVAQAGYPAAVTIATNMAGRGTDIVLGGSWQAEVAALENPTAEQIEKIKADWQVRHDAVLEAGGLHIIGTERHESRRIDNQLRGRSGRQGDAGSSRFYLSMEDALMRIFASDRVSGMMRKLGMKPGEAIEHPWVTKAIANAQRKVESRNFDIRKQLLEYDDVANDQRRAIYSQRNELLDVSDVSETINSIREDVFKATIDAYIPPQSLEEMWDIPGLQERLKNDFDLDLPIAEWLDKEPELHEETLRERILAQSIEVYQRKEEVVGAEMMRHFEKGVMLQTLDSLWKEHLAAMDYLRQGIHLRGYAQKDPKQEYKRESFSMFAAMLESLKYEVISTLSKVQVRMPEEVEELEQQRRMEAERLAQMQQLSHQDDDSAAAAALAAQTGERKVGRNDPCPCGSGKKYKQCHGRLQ
Sialic acid-binding Ig-like lectin 9 (Homo sapiens), sequence (Q9Y336 whole entry): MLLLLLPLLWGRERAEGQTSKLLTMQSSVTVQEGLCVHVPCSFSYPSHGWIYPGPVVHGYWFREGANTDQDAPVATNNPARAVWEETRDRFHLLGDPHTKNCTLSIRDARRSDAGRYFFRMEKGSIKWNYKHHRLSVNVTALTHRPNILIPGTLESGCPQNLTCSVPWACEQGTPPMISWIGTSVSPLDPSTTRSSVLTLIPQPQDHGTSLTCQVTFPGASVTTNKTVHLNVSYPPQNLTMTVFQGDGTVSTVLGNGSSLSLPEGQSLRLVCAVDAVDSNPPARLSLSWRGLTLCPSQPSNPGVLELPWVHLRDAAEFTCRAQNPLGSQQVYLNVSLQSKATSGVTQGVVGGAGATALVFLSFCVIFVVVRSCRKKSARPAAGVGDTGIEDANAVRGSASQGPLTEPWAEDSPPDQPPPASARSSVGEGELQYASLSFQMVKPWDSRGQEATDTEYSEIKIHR

On to `Cn1c(Nc2cn[nH]c2)c(C#N)c(=O)n(C)c1=O`, for which the Percent Effect in assay [1] was -7.22%; in [2], 5.41%; in assay [3], -1.11%; in assay [4], -6.81%; with Trypanosoma cruzi, -8.31%; in [5], -1.74%. Further, the Percent Effect is 14.3% in assay [6]; -8.26% in the assay listed under Homo sapiens; -3.23% in assay [7]; 1.24% in assay [8]; -4.94% in assay [9].
For `Cc1noc(C)c1-c1cncc(C2CCCN2Cc2ccncc2)n1` (stereo unspecified), the Percent Effect in assay [1] came to 1.38%; in assay [2], 1.35%; in [3] it was 12%; in [4], 8.81%; in the assay on Trypanosoma cruzi it was 0.79%; in [5], 0.696%. The Percent Effect in assay [6] is 6.08%; in the assay listed under Homo sapiens it was 32.8%; in [7] it was 2.15%; in [8], 1.3%; in assay [9], -9.13%.
As to `CCn1ccnc1CN1CCN(CCC(=O)NC(C)(C)C)CC1C` (stereo unspecified), the Percent Effect in assay [1] is -2.88%; in [2], 8.11%; in assay [3], -0.327%; in assay [4], 5.56%; in the assay with Trypanosoma cruzi, 3.71%; in [5], 10%. Besides, the Percent Effect in [6] is 5.16%; in the assay listed under Homo sapiens, 5.99%; in assay [7], 10.9%; in assay [8] it was 15.8%; in assay [9], -3.56%.
With `Cc1nc(-c2ccsc2)ccc1C(=O)NCCC(=O)N1CCCC1`, the Percent Effect is -5.91% in assay [1]; 13.2% in assay [2]; -2.05% in [3]; 5.21% in assay [4]; 6.2% in the assay on Trypanosoma cruzi; 1.15% in assay [5]. In addition, the Percent Effect in assay [6] was 3.34%; in the assay filed under Homo sapiens, -2.2%; in assay [7] it was -1.47%; in assay [8], 9.76%; in assay [9], -11.3%.
Regarding `COCCN1C(=O)[C@]2(CC[C@@H]3CN(C(=O)NC4CCCC4)C[C@@H]32)N=C1C`, the Percent Effect in assay [1] was -2.35%; in assay [2], 8%; in assay [3], -3.34%; in assay [4], 5.66%; with Trypanosoma cruzi it was 4.83%; in assay [5], -52.5%. Also, the Percent Effect in [6] was 6.84%; in the assay listed under Homo sapiens it was -7.18%; in assay [7], -7.29%; in assay [8] it was 10%; in assay [9], -9.58%.
On to `Cc1cnn(CC2CN(Cc3cccc(C(=O)N(C)C)c3)CCO2)c1` (stereo unspecified), for which the Percent Effect in assay [1] is -2.21%; in assay [2], 23.4%; in assay [3], -1.81%; in assay [4], 0.495%; in the assay with Trypanosoma cruzi, 3.56%; in [5], -7.83%. The Percent Effect in [6] was 14.7%; in the assay filed under Homo sapiens, 14.3%; in assay [7], 7.77%; in [8] it was 19.5%; in assay [9] it was -9.57%.
Turning to `Cc1ccc(N2CCCC(NCc3ccc(C)o3)C2)nn1` (stereo unspecified), the Percent Effect in [1] is -0.735%; in assay [2] it was 6.33%; in assay [3], 1.51%; in assay [4], -2.46%; in the assay with Trypanosoma cruzi, 4%; in assay [5], -1.5%. The Percent Effect is 28.8% in assay [6]; -8.15% in the assay listed under Homo sapiens; 5.21% in assay [7]; 10.1% in assay [8]; -15.2% in assay [9].
`Cc1ccc(-c2nc(CN3CCc4nn(C)c(=O)cc4C3)no2)cc1`: the Percent Effect in assay [1] was -1.55%; in assay [2], -24.3%; in assay [3], 7.36%; in assay [4], -4.73%; in the assay with Trypanosoma cruzi it was 5.75%; in assay [5], 2.81%. Also, the Percent Effect is -12.8% in [6]; 2.86% in the assay filed under Homo sapiens; -0.493% in assay [7]; -1.24% in [8]; -4.17% in [9].
Turning to `CCS(=O)(=O)NC[C@]12COC[C@H]1CN(Cc1cccc(OC)c1)C2`, the Percent Effect in assay [1] is -2.67%; in assay [2], -2.7%; in assay [3], 2.37%; in assay [4], 5.65%; with Trypanosoma cruzi, 6.16%; in assay [5] it was -4.14%. In addition, the Percent Effect in [6] was 7.93%; in the assay listed under Homo sapiens, 11.7%; in assay [7], 0%; in assay [8] it was 5.13%; in assay [9] it was 14.6%.
As for `Cn1ccnc1SCc1nc(C(C)(C)NC(=O)OC(C)(C)C)no1`, the Percent Effect in [1] is -5.41%; in assay [2] it was 18.7%; in [3], -1.15%; in assay [4] it was 21.2%; in the assay with Trypanosoma cruzi, 5.94%; in assay [5] it was 2.08%. Also, the Percent Effect in [6] is 10.6%; in the assay filed under Homo sapiens, 21.2%; in assay [7], 6.01%; in assay [8] it was 16.1%; in [9], -9.46%.
`Cc1scc(C(=O)N2CCC3(CCCN(C)C3=O)C2)c1-c1ccccc1` (stereo unspecified): the Percent Effect in assay [1] is -0.994%; in [2], 0%; in [3] it was 1.8%; in assay [4], -1.74%; in the assay with Trypanosoma cruzi it was -3.09%; in assay [5] it was 1.91%. For the same compound, the Percent Effect in assay [6] was 7.41%; in the assay listed under Homo sapiens it was -8.13%; in assay [7], -2.65%; in [8], 9.76%; in assay [9] it was -4.36%.
